Screening data from PubChem.
Most compounds without a hit are left out; they make up all but 2.3% or so of the library.
SENP8 block-1: inhibitors of human SENP8 protease; AID 602440; Q96LD8; recombinant SENP8, Nedd8 substrate fluorescence; 360,000 compounds, 0.64% hits; inhibition, % at 20 µM; in the data active = inhibition mostly above about 40%, no sharp cut-off; inactive = mostly below about 27%
Target sequence (Q96LD8 whole entry, looked up): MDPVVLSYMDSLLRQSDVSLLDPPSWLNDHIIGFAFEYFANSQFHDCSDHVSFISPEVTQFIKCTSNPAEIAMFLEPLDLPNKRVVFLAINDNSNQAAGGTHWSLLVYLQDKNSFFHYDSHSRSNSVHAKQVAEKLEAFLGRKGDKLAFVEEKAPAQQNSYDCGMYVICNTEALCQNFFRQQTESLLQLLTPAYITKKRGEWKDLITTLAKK
SENP6 block: blocks the human protease SENP6; Recombinant SENP6 catalytic domain, aminoluciferin luminescence; AID 2599; 330,000 compounds, 1.8% hits; inhibition, % at 10 µM;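 active = inhibition above about 50% at the single tested dose, limit read from the data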
SENP8 block-2: inhibitors of human SENP8 protease | purified SENP8, Z-RLRGG-aminoluciferin cleavage, luminescence | inhibition, % at 10 µM | 330,000 compounds, 1.2% hits; in the data active = inhibition above about 50%
LGR2 antag: Drosophila LGR2 receptor signaling inhibition; HEK293 LGR2, CRE-luciferase, bursicon-stimulated, 4 h; inhibition, % at 9.99 µM; 380,000 compounds, 0.35% hits; AID 720647;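 active = drop in luminescence signal, shown as inhibition above about 50% in the replicate tests, limit read from the data, passing the limit was not always enough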;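 note: agonist challenge used bursicon conditioned medium at about half maximal strength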
HSP90 refold inh: HSP90 refolding inhibition in rabbit reticulocyte lysate. inhibition, % at 5.6 µM. 290,000 compounds, 0.91% hits. luciferase refolding luminescence, 3 h;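 active = inhibition above the screen-wide mean plus 3 SD, computed separately per campaign, cut at about 16% in these data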;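 note: inhibitors lower the luminescence because luciferase stays unfolded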
SENP7 block: SENP7 protease inhibition; recombinant SENP7, Z-RLRGG-aminoluciferin luminescence, 40 min; inhibition, % at 5 µM; 330,000 compounds, 1.5% hits;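 active = inhibition above about 50% at the single test dose, limit read from the data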
Target sequence (Q9BQF6 706-1050 limits assumed): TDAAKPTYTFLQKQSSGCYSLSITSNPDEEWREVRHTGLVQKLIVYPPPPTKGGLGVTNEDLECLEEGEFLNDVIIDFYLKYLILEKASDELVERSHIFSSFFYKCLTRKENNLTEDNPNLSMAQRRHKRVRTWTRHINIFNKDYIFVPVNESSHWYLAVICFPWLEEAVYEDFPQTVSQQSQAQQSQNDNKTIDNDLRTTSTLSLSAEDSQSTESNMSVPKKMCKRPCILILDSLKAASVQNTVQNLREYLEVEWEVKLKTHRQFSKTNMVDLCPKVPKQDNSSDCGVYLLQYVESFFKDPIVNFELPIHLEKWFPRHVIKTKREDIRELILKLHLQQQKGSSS
HSP90 confirm: HSP90 inhibition, confirmation assay | shares compounds with HSP90 refold inh | rabbit reticulocyte lysate, luciferase refolding luminescence, 3 h | inhibition, % at 5.9 µM | 2,300 compounds, 64% hits | AID 1846; in the data active = inhibition above about 18%
luciferase ctr: firefly luciferase inhibition, HSP90 counter-screen; shares compounds with HSP90 refold inh; purified native firefly luciferase, luminescence; inhibition, % at 5.9 µM; 2,300 compounds, 48% hits;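 active = inhibition above the mean inhibition of all tested sample wells plus 3 SD, cut at about 10% in these data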
A number is an active result; 0 = inactive; - = not tested or not shown.

SMILES	SENP8 block-1	SENP6 block	SENP8 block-2	LGR2 antag	HSP90 refold inh	SENP7 block	HSP90 confirm	luciferase ctr
CCNC(=O)Nc1ccc2c(c1)C(=O)N(C)[C@H]1CC[C@@H](CC(=O)NCc3ccccc3F)O[C@H]1CO2	-	-	-	0	-	-	-	-
CC1CN/C(=C\C(=O)c2ccc(Cl)cc2)C(=O)N1 (stereo not drawn)	0	0	0	-	22	0	40	24
COc1cc(NC(=O)c2ccc(Cl)cc2)c(Cl)cc1NC(=O)c1cccnc1	0	0	0	0	45	0	0	0
N/C(=N\NC(=O)Nc1ccccc1)c1ccccn1	0	0	0	0	32	0	0	0
CNC(=O)COC(=O)c1c2c(nc3ccccc13)CCC2	0	0	0	0	0	0	-	-
COc1cccc(OC)c1C(=O)NCCc1ccccc1	0	0	0	0	-	0	-	-
O=[N+]([O-])c1cc([N+](=O)[O-])c(N2CCCCCC2)cc1NCCO	0	0	0	0	0	0	-	-
Cc1ccc(-n2[nH]c(=O)c3cccnc32)cc1	0	0	0	-	0	0	-	-
CCOC(=O)c1cn[nH]c1NC(=S)Nc1ccc(OC)cc1	0	0	0	-	65	0	65	62
Cc1ccc(C(=O)CN2C(=O)c3ccccc3S2(=O)=O)cc1	0	0	0	95	24	0	57	0
Cc1[nH]c(-c2ccco2)nc1C(=O)O	0	0	0	0	18	0	0	0
Cc1ccc(NC(=S)Nc2cccc3ccccc23)cc1F	0	93	89	0	19	0	30	0
O=C(C[C@@H]1C[C@@H]2c3cc(NS(=O)(=O)c4ccc(F)cc4)ccc3O[C@@H]2[C@H](CO)O1)NC1CCCCC1	-	-	-	0	-	-	-	-
CCCc1nc2c(=O)n(C)c(=O)nc-2n(C)n1	120	-	-	102	75	-	83	85
O=C(C1CCCN(S(=O)(=O)Cc2ccccc2)C1)N1CCCCC1 (stereo not drawn)	0	0	0	-	25	0	0	0
COc1ccc(N(CC(=O)NCc2ccc(F)cc2)C(=O)Cn2nnc(-c3ccc(C)o3)n2)cc1OC	0	0	0	0	49	0	0	0
O=C(O)CCN1C(=O)/C(=C\c2ccncc2)SC1=S	0	0	0	0	0	0	-	-
Cc1ccc(C(=O)CN2/C(=C(\O)c3ccccc3)C(=O)c3ccccc3S2(=O)=O)c(C)c1	0	0	0	-	40	0	0	0
COc1cccc(C2Nc3ccccc3NC3=C2C(=O)CC(C)(C)C3)c1 (stereo not drawn)	0	0	0	0	23	0	0	0
NNC(=O)CN1CCCc2ccccc21	0	0	0	0	25	0	46	39
O=C(c1cccnc1)c1cccnc1	0	0	0	0	0	0	-	-
O=C(CN1C(=O)c2ccccc2S1(=O)=O)c1ccccc1Cl	0	0	0	96	53	0	76	0
COc1ccc(S(=O)(=O)N(C)C[C@@H]2Oc3c(NC(=O)c4nc5ccccc5s4)cccc3C(=O)N([C@@H](C)CO)C[C@@H]2C)cc1	-	-	-	0	-	-	-	-
O=C(NCc1ccccn1)c1cccn1-c1ncc(C(F)(F)F)cc1Cl	0	0	0	0	41	0	0	0
O=C1CC(c2ccc3c(c2)OCO3)Sc2nc3ccccc3n21 (stereo not drawn)	0	0	0	54	47	0	72	69
SMILES	SENP8 block-1	SENP6 block	SENP8 block-2	LGR2 antag	HSP90 refold inh	SENP7 block	HSP90 confirm	luciferase ctr
O=C(O)c1ccc(Oc2c(C(F)(F)F)oc3cc(O)ccc3c2=O)cc1	0	0	0	0	31	0	0	0
Cc1[nH]n(-c2ccccc2)c(=O)c1N=Nc1ccc(F)cc1	0	0	0	0	0	0	-	-
Nc1n[nH]c(-c2ccccc2)n1	0	0	0	-	0	0	-	-
C[C@@H]1CCCCO[C@H](CN(C)S(C)(=O)=O)[C@H](C)CN([C@@H](C)CO)C(=O)c2cc(NC(=O)c3ccncc3)ccc2O1	-	-	-	0	-	-	-	-
CC1=NN(c2ccccc2)C(=O)/C1=C/N(C)C	0	0	0	0	0	0	-	-
COC(=O)c1cc(NC(=O)CSc2ncn[nH]2)ccc1Cl	0	0	0	0	0	0	-	-
COc1ccc(C(=O)NCCn2ccc3ccccc32)c(OC)c1	0	0	0	0	38	0	0	0
Cc1cc(C(=O)COC(=O)c2ccc(O)cc2)c(C)n1-c1ccccc1F	0	0	0	0	50	0	58	49
CC(C)CCn1cnc2c(oc3nc4c(cc32)CCCC4)c1=O	0	0	0	68	19	0	51	35
CCOC(=O)C1CCN(C(=O)c2ccccc2NS(=O)(=O)c2ccc(C)cc2)CC1	0	0	0	0	0	0	-	-
C[C@@H]1CN([C@@H](C)CO)C(=O)c2cc(NS(=O)(=O)c3ccc(Cl)cc3)ccc2O[C@@H](C)CCCCO[C@@H]1CN(C)Cc1ccc2c(c1)OCO2	-	-	-	0	-	-	-	-
COc1ccc(CNC(=O)C[C@@H]2CC[C@H](NC(=O)c3ccc4c(c3)OCO4)[C@@H](CO)O2)cc1	-	-	-	0	-	-	-	-
CO[C@@H]1CC[C@H]2CCOc3ccc(C#N)cc3C(=O)N(C)C[C@H](C)C(=O)N(C)C[C@H]1O2	-	-	-	0	-	-	-	-
CSc1nc2sc3c(c2c(=O)n1C)CCC3	0	0	0	0	0	0	-	-
CC(=O)Nc1cccc(NC(=O)Nc2ccc(F)cc2F)c1	0	0	0	0	0	0	-	-
COc1ccc(-c2noc(C3CCCN(C(=O)Nc4ccccc4F)C3)n2)cc1 (stereo not drawn)	0	0	0	0	27	0	0	0
COc1cccc(C(=O)Nc2ccc(NC(=O)C(C)(C)C)cn2)c1	0	0	0	-	33	0	48	37
CC1=C(C(=O)NCc2ccc3c(c2)OCO3)C2(CCC(C)CC2)OC1=O (stereo not drawn)	0	0	0	0	57	0	0	0
COc1ccc(CCNC(=O)c2cc(-c3cc(Cl)cc(Cl)c3)oc2C)cc1	0	0	0	0	19	0	0	0
CCONc1ncnc2nonc12	0	0	0	0	0	0	-	-
C#CCOCCOCCOCCNc1nc(N2CCN(C(=O)[C@H](Cc3ccc(O)cc3)n3cc([C@@H](N)C(C)CC)nn3)CC2)nc(N2CCN(C(=O)[C@H](CCCCN)n3cc([C@@H](N)CO)nn3)CC2)n1 (stereo partly drawn)	0	0	0	-	20.8	0	0	0
C#CCOCCOCCOCCNc1nc(N2CCN(C(=O)[C@H](CCCCN)n3cc([C@@H](N)C(C)CC)nn3)CC2)nc(N2CCN(C(=O)[C@H](Cc3cc4ccccc4[nH]3)n3cc([C@@H](N)CC(C)C)nn3)CC2)n1 (stereo partly drawn)	0	0	0	-	20.7	0	0	0
COCC(=O)Nc1ccc2c(c1)OC[C@@H](C)N(C(=O)c1ccncc1)C[C@H](C)[C@@H](OC)CN(C)C2=O	-	-	-	0	-	-	-	-
